Measurements: the supplement of paper PMC10981050
“And” between values parts separate entries of the source, which are not always exact repeats. Equal values may be shown once. Where a name gives a salt, the structure may show the parent alone.

Legend:
Test in all cases: cell viability relative to vehicle control; higher = less cytotoxic
Conditions in all cases: 10 µM
K562 = test system: K562
In short: (§1)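 After removal of identity-inconsistent compounds, the Selleck bioactive, kinase and epigenetic probe libraries were screened on CRISPR-edited mutant clones and isogenic wild-type clones of four leukaemia lines. Plates were 384-well, each well holding 2000 cells in 50 µL medium and receiving a single 10 µM acoustically dispensed dose. CellTiter-Glo luminescence was read 48 h later, after the supernatant was taken off. Genedata Screener was used to express viability as percent of the on-plate vehicle control.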

MARIMO = test system: MARIMO
In short: as §1

MOLM14 = test system: MOLM14
In short: as §1

OCI-AML2 = test system: OCI-AML2
In short: as §1

Row | Compound | cell viability (K562; SRSF2 genotype: SRSF2 P95H/wt) | cell viability (K562; SRSF2 genotype: SRSF2 wt/wt) | cell viability (MARIMO; SRSF2 genotype: SRSF2 P95H/wt) | cell viability (MARIMO; SRSF2 genotype: SRSF2 wt/wt) | cell viability (MOLM14; SRSF2 genotype: SRSF2 P95H/wt) | cell viability (MOLM14; SRSF2 genotype: SRSF2 wt/wt) | cell viability (OCI-AML2; SRSF2 genotype: P95H/wt) | cell viability (OCI-AML2; SRSF2 genotype: wt/wt)
1 | CCn1c(=O)c2c(nc(/C=C/c3ccc(OC)c(OC)c3)n2C)n(CC)c1=O [Istradefylline (KW-6002)] | 90.7% and 83.8% | 85.1% | 81.1% | 95.3% | 96.5% | 97.6% | 117% | 92.4%
2 | CCCN(CCC)CCc1cccc2c1CC(=O)N2 [Ropinirole HCl] | 98.9% and 97.5% | 95.9% | 103% | 100% | 103% | 102% | 100% | 89.4%
3 | C1CCN2C[C@@H]3C[C@@H](CN4CCCC[C@@H]34)[C@H]2C1 [Sparteine] | 95% and 97.6% | 91.1% | 96.8% | 94.9% | 99% | 94.8% | 97.5% | 94.3%
4 | CN(C)CCc1c[nH]c2ccc(CS(=O)(=O)N3CCCC3)cc12 [Almotriptan malate (Axert)] | 101% and 87% | 91% | 84.3% | 101% | 96.9% | 95.9% | 99.2% | 87.6%
5 | CC(C)c1ccccc1Cc1cc(C(=O)Nc2ccc(S(=O)(=O)c3ccccc3C(C)(C)C)cc2)c(O)c(O)c1O | 8.56% and 5.5% | 7.92% | 17.6% | 18.2% | 4.45% | 1.48% | 2.91% | 8.83%
6 | CC(=O)Nc1ccccc1 [Acetanilide (Antifebrin)] | 104% | 101% | 106% | 106% | 96.4% | 101% | 105% | 102%
7 | CC(C)(C)NS(=O)(=O)c1cncc(-c2cc(F)c3nc(N)nn3c2)c1 | 100% and 102% | 101% | 93.8% | 93.9% | 92.5% | 103% | 81.1% | 80.8%
8 | NC(=O)c1ncn([C@@H]2O[C@H](CO)[C@@H](O)[C@H]2O)n1 [Ribavirin (Copegus)] | 100% and 95.1% | 90.2% | 87.2% | 97.3% | 56.2% | 24% | 99.6% | 92.5%
9 | O=C(CCCCCCC(=O)N/N=C/c1ccc(N(c2ccccc2)c2ccccc2)cc1)NO | 38.5% and 60.9% | 54.6% | 65.8% | 18.7% | 1.58% | 1.31% | 0.64% | 1.98%
10 | Nc1[nH]cnc2ncnc1-2 [Adenine hydrochloride] | 127% and 120% | 105% | 98.5% | 111% | 105% | 108% | 114% | 118%
11 | CC(C)NCC(O)c1ccc(NS(C)(=O)=O)cc1 (stereo not drawn) [Sotalol HCl] | 106% and 102% | 95.7% | 101% | 109% | 104% | 102% | 106% | 102%
12 | NC(=O)[C@@H](CCC(F)(F)F)N(Cc1ccc(-c2ncon2)cc1F)S(=O)(=O)c1ccc(Cl)cc1 | 92.5% and 98.1% | 93.9% | 84.8% | 96.6% | 88.2% | 97.9% | 106% | 104%
13 | CNS(=O)(=O)C[C@H]1CC[C@H](N(C)c2[nH]cnc3nccc2-3)CC1 [Oclacitinib maleate] | 95.6% and 99.2% | 103% | 95.5% | 102% | 55.9% | 73% | 77.5% | 72.5%
14 | O=c1[nH]cnc2nc[nH]c12 [Hypoxanthine] | 98.8% and 108% | 96.8% | 101% | 116% | 103% | 115% | 103% | 105%
15 | O=C(/C=C/n1cnc(-c2cc(C(F)(F)F)cc(C(F)(F)F)c2)n1)N1CC(F)(F)C1 | 27.6% and 15.9% | 11.8% | 35.7% | 36.6% | 2.44% | 1.55% | 1.41% | 2.6%
16 | Nc1ccc(S(=O)(=O)Nc2ncccn2)cc1 [Sulfadiazine] | 108% and 105% | 108% | 114% | 110% | 103% | 108% | 111% | 110%
17 | CC(C)(C)c1ccc(S(=O)(=O)NCc2ccc(C(=O)Nc3cccnc3)cc2)cc1 | 31.8% and 20.2% | 26.6% | 20.9% | 32.5% | 9.88% | 1.9% | 5.52% | 5.41%
18 | COc1cc2nccc(Oc3ccc(NC(=O)NC4CC4)c(Cl)c3)c2cc1C(N)=O [E7080 (Lenvatinib)] | 63.7% and 82.7% | 67.5% | 83.9% | 89.3% | 34.6% | 28.1% | 50.9% | 56.1%
19 | O=C(O)CCCC[C@@H]1CCSS1 (racemic) [Thioctic acid] | 94.1% and 87.7% | 88.3% | 93.1% | 99.4% | 92.8% | 94.1% | 97.1% | 98.9%
20 | COc1ccc(C(=O)C(=O)c2ccc(OC)cc2)cc1 | 104% and 97.9% | 104% | 95.5% | 105% | 100% | 106% | 94.5% | 90.8%
21 | Oc1nc(-c2ccc(C(F)(F)F)cc2)nc2c1CSCC2 | 105% and 99.2% | 105% | 104% | 105% | 94% | 95.5% | 94.6% | 96.7%
